Experimental data as given in PubChem BioAssay (Tox21).
Results filed as inconclusive are left out. Active and inactive are the calls of the source. Unless noted, calls follow the shape of the dose curve; as a rule, active = well fitted curve in the direction sought with a large enough effect in the repeat runs; inconclusive = weak or mixed curves; inactive = no such curve, though single readings can be large; an effect the other way counts as inactive or inconclusive.

Columns and labels:
[1] = qHTS assay to identify small molecule agonists of the RXR signaling pathway - cell viability counter screen (AID 1159529); also: nearly all actives have a fitted effect of over 50% in size; also: potency is read from the fitted curve at half-maximal effect
Outline: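 CellTiter-Glo luminescence gave viability in the wells also read for beta-lactamase. Cells (RXR-alpha-UAS-bla HEK 293T, 2% charcoal-stripped FBS medium) had 5 hr plating, then 16 hr compound exposure at 37 C; tetraoctyl ammonium bromide served as positive control.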

[2] = qHTS assay to identify small molecule antagonists of the retinoid acid receptor (RAR) signaling pathway - cell viability counter screen (AID 1159551); also: nearly all actives have a fitted effect of over 35% in size
Outline: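 Cytotoxicity counter screen: ATP content quantified by CellTiter-Glo luminescence in C3RL4 cells treated 6 hr at 37 C with compound and retinol (1 uM final). Cells plated at 1,000/well and cultured overnight before dosing.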

[3] = qHTS assay to identify small molecule antagonists of the retinoic acid receptor (RAR) signaling pathway (AID 1159552; also: nearly all actives have a fitted effect of over 50% in size; also: potency is read from the fitted curve at half-maximal effect)
Outline: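 Luminescent RARE reporter read-out in C3RL4 cells: 6 hr co-treatment at 37 C of test compounds with retinol at 1 uM final. Cells plated overnight beforehand; luciferase reagent incubated 30 min at room temperature before reading.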

[4] = qHTS assay to identify small molecule agonists of the retinoic acid receptor (RAR) signaling pathway (AID 1159553); conditions: C3RL4 RARE luciferase reporter, agonist, 6 h; activation: at 73.3 µM (top of the series) unless noted
Outline: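 Luminescence was measured 30 min after luciferase reagent addition at room temperature. Before that, C3RL4 reporter cells (1,000 per well, plated overnight) were treated with compound for 6 hr at 37 C and 5% CO2.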

[5] = qHTS assay to identify small molecule antagonists of the estrogen related receptor (ERR) signaling pathway - cell viability counter screen (AID 1224818);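 also: viability measured after 17.5 h of compound exposure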
Outline: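 Cytotoxicity counter screen: fluorescence from CellTiter-Fluor, added after 17.5 h compound exposure at 37 C and read 30 min later. ERR cell line seeded at 2,000 cells/well, preincubated 6 h before dosing.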

[6] = qHTS assay to identify small molecule antagonists of the estrogen related receptor (ERR) signaling pathway (AID 1224819;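 also: luminescence from an ERR-driven luciferase reporter measured with One-Glo reagent; nearly all actives have a fitted effect of over 50% in size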)
Outline: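 LOPAC library screened for antagonism as reduced One-Glo luminescence in ERR reporter cells (2,000/well). Compounds were added after 6 h pre-incubation and left 18 h at 37C; reading followed a 30 min room-temperature reagent step.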

[7] = qHTS assay to identify small molecule agonists of the estrogen related receptor (ERR) signaling pathway (AID 1224820)
Outline: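 Following a 6 h settling period, 2,000 ERR cells per well receive DMSO-dissolved compounds by pin tool and incubate 18 h at 37 C; agonist activity is scored from One-Glo luminescence read 30 min post-addition.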

[8] = tested on: estrogen-related receptor alpha (ERRalpha) with PGC-1alpha coactivator, human; assay: qHTS assay to identify small molecule antagonists of the estrogen related receptor signaling pathway with the pleiotropic PPARgamma coactivator (PGC) (AID 1224821; calls by dose curve;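 also: lower luminescence signal means antagonism of PGC/ERR signalling; nearly all actives have a fitted effect of over 50% in size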)
Outline: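 Screening used NTP's PGC/ERR cells, dosed via pin tool with compound in DMSO alongside positive and negative controls. After 18 h at 37 C, One-Glo reagent sat 30 min at room temperature before luminescence detection.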

[9] = qHTS assay to identify small molecule agonists of the estrogen related receptor signaling pathway with the pleiotropic PPARgamma coactivator (PGC) (AID 1224823)
Outline: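 In this quantitative high-throughput screen, an 18 h, 37 C treatment of PGC/ERR cells with compounds in DMSO preceded a One-Glo luminescence read taken after 30 min at room temperature.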

[10] = target: Luciferin 4-monooxygenase (Photinus pyralis) (UniProt P08659); assay: qHTS assay to identify small molecule inhibitors of firefly luciferase (AID 1224835); also: nearly all actives have a fitted effect of over 25% in size
Outline: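 Quantitative HTS format; KM concentrations of both substrates. Purified P. pyralis FLuc activity quantified from luminescence images.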

[11] = qHTS assay to identify small molecule agonists of the constitutive androstane receptor (CAR) signaling pathway - cell viability counter screen (AID 1224836); also: nearly all actives have a fitted effect of over 45% in size
Outline: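 Cell viability multiplexed with the CAR agonist screen: CellTiter-Fluor fluorescence after 23 hr at 37 C. HepG2-CYP2B6-hCAR cells got compounds at 15 concentrations with PK11195 at 0.75 uM final.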

[12] = qHTS assay to identify small molecule antagonists of the constitutive androstane receptor (CAR) signaling pathway - cell viability counter screen (AID 1224837); also: nearly all actives have a fitted effect of over 45% in size
Outline: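 Cytotoxicity counter-screen: CellTiter-Fluor fluorescence after 23 h compound exposure (15-point qHTS) in double-stable HepG2-CYP2B6-hCAR cells, with 50 nM CITCO added.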

[13] = qHTS assay to identify small molecule antagonists of the estrogen related receptor signaling pathway with the pleiotropic PPARgamma coactivator (PGC) from Tox21 10K library - cell viability counter screen (AID 1224840; active = well fitted cell-killing curve with a large enough effect in the repeat runs, not every such curve was filed as active; also: nearly all actives have a fitted effect of over 40% in size; also: potency is read from the fitted curve at half-maximal effect)
Outline: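 Counter-screen for cytotoxicity: after 17.5 h compound exposure at 37 C, CellTiter-Fluor reagent added to PGC/ERR cells for 30 min and fluorescence read. Cells were seeded at 2,000 per well 6 h before dosing.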

[14] = qHTS assay to identify small molecule antagonists of the estrogen related receptor signaling pathway with the pleiotropic PPARgamma coactivator (PGC) from Tox21 10K library (AID 1224841; call rule not given here)
Outline: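 Luminescence (One-Glo, 30 min at room temperature) after 18 h compound treatment at 37 C of PGC/ERR reporter cells plated at 2,000 cells/well and settled 6 h beforehand.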

[15] = qHTS assay to identify small molecule agonists of the estrogen related receptor signaling pathway with the pleiotropic PPARgamma coactivator (PGC) from Tox21 10K library (AID 1224842); also: nearly all actives have a fitted effect of over 15% in size
Outline: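 PGC/ERR reporter cells (NTP line) were seeded 2,000 per well, rested 6 h at 37 C/5% CO2, then pin-dosed with compounds in DMSO for 18 h at 37 C; luciferase read by One-Glo luminescence after 30 min at room temperature.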

[16] = target: Thyrotropin receptor (Homo sapiens) (UniProt P16473); assay: qHTS assay to identify small molecule agonists of the thyroid stimulating hormone receptor (TSHR) signaling pathway (AID 1224843; calls by dose curve; also: nearly all actives have a fitted effect of over 45% in size)
Outline: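 Using 15 concentrations per compound in triplicate, cAMP production was monitored in TSHR-HEK293 cells after 30 min compound incubation at RT; HTRF reagents followed, with fluorescence intensity recorded after 1 h.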

[17] = qHTS assay to identify small molecule agonists of the hypoxia (HIF-1) signaling pathway - cell viability counter screen (AID 1224844; calls by dose curve; also: nearly all actives have a fitted effect of over 50% in size)
Outline: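 Cytotoxicity measured by CellTiter-Glo ATP luminescence in the wells also read for beta-lactamase signal. Cells were HRE-bla ME-180 (2,000/well, 0.5% dialyzed FBS), exposed to compounds for 17 h at 37C.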

[18] = qHTS assay to identify small molecule antagonists of the estrogen related receptor (ERR) signaling pathway from Tox21 library - cell viability counter screen (AID 1224834); also: nearly all actives have a fitted effect of over 30% in size; also: potency is read from the fitted curve at half-maximal effect
Outline: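 CellTiter-Fluor fluorescence, read after 30 min at 37 C, measures viability of ERR cells. Cells plated at 2,000/well and incubated 6 h before pin-tool compound addition, then exposed 17.5 hours at 37 C.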

[19] = target: Nuclear receptor subfamily 1 group I member 3 (Homo sapiens) (UniProt Q14994); assay: qHTS assay to identify small molecule antagonists of the constitutive androstane receptor (CAR) signaling pathway (AID 1224838);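 also: HepG2 cells stably expressing hCAR with CYP2B6 luciferase reporter stimulated by CITCO; nearly all actives have a fitted effect of over 40% in size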
Outline: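 Antagonism measured as luciferase signal (ONE-Glo, 30 min, room temperature) in CAR-stimulated cells: HepG2-CYP2B6-hCAR double-stable line exposed 24 hr at 37 C to compound in a 15-point series plus 50 nM CITCO.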

[20] = target: Nuclear receptor subfamily 1 group I member 3 (Homo sapiens) (UniProt Q14994); assay: qHTS assay to identify small molecule agonists of the constitutive androstane receptor (CAR) signaling pathway (AID 1224839);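 also: HepG2 cells stably carrying human CAR and a CYP2B6 luciferase reporter; nearly all actives have a fitted effect of over 15% in size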
Outline: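 Luminescent ONE-Glo read-out after 24 hr, 37 C exposure of double-stable HepG2-CYP2B6-hCAR reporter cells to a 15-point compound series, in the presence of 0.75 uM PK11195 (final).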

Measured: Potency

Chain of Luciferin 4-monooxygenase (Photinus pyralis) (P08659 whole entry, looked up): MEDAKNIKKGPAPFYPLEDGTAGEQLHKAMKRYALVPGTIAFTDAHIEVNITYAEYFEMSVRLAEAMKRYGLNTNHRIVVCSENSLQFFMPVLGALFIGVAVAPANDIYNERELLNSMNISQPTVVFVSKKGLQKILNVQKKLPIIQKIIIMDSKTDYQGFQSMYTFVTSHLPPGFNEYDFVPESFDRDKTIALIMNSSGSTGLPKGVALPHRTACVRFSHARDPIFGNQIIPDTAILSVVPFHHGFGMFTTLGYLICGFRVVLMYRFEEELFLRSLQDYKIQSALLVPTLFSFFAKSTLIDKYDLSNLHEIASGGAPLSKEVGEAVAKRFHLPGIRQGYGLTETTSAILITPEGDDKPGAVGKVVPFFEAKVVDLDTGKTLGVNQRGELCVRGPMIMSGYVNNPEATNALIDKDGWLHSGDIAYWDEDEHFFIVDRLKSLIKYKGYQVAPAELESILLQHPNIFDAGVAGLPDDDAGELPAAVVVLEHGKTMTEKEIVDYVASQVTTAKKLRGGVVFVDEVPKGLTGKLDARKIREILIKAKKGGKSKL
Chain of Thyrotropin receptor (Homo sapiens) (P16473 whole entry, looked up): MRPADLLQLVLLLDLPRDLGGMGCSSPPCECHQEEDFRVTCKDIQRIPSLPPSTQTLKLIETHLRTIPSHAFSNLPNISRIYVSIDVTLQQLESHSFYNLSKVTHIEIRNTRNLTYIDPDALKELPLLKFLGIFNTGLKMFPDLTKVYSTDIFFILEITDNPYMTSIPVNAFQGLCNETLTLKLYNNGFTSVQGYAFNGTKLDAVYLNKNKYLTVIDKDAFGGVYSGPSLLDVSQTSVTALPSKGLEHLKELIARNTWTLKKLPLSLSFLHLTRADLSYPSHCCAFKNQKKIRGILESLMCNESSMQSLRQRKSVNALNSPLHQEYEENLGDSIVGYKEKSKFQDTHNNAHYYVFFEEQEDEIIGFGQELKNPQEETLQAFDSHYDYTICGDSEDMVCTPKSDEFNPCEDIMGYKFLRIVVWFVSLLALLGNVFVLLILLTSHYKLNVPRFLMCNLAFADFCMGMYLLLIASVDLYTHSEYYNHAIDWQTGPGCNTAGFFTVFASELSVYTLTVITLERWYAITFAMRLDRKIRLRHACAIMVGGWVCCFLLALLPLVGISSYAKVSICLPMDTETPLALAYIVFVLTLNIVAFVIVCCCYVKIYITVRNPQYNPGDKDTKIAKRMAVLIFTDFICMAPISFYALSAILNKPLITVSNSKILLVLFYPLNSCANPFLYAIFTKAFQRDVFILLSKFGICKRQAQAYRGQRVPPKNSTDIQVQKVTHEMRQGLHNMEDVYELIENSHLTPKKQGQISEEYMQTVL
Chain of Nuclear receptor subfamily 1 group I member 3 (Homo sapiens) (Q14994 whole entry, looked up): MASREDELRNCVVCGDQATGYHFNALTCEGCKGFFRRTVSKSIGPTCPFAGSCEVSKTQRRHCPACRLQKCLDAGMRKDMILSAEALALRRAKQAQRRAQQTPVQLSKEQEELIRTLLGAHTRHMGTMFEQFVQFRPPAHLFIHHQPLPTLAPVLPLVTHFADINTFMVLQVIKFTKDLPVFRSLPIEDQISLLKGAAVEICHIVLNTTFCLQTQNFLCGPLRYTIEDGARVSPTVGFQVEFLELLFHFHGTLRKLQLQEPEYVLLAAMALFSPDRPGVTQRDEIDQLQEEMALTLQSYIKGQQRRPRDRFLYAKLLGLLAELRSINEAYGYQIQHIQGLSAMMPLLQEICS

Nc1nc2c(ncn2COCCO)c(=O)[nH]1
inactive: [1] | [2] | [3] | [4] | [5] | [6] | [7] | [8] | [9] | [10] | [11] | [12] | [13] | [14] | [15] | [16] | [17]

CN(C)Cc1ccccc1O
inactive: [1] | [2] | [3] | [4] | [18] | [10] | [11] | [12] | [19] | [20] | [13] | [14] | [15] | [16]

CC1(C)CC(O)CC(C)(C)N1
inactive: [1] | [2] | [3] | [4] | [18] | [10] | [11] | [12] | [19] | [20] | [13] | [16]

CCCCCCOC(=O)C(C)CC (stereo not given)
inactive: [1] | [2] | [3] | [4] | [18] | [10] | [11] | [12] | [19] | [20] | [13] | [14] | [15] | [16]

CC(C)(c1cc(Br)c(OCC(Br)CBr)c(Br)c1)c1cc(Br)c(OCC(Br)CBr)c(Br)c1 (stereo not given)
inactive: [1] | [2] | [3] | [4] | [18] | [10] | [11] | [12] | [13] | [14] | [15] | [16]

C=Cc1cccc(C)c1
inactive: [1] | [2] | [3] | [4] | [18] | [10] | [11] | [12] | [19] | [20] | [16]

COc1ccc2c(c1)c(CC(=O)OC/C=C(\C)CC/C=C(\C)CCC=C(C)C)c(C)n2C(=O)c1ccc(Cl)cc1
inactive: [1] | [2] | [3] | [4] | [18] | [10] | [11] | [12] | [19] | [20] | [13] | [14] | [15] | [17]

Cc1ccc(C(=O)O)cc1
inactive: [1] | [2] | [3] | [4] | [18] | [10] | [11] | [12] | [19] | [20] | [13] | [14] | [15] | [16] | [17]

COc1cc(C)ccc1O
inactive: [1] | [2] | [3] | [4] | [18] | [10] | [11] | [12] | [19] | [20] | [14] | [15] | [16]

C=C(C)c1cccc(C(=C)C)c1
inactive: [1] | [2] | [3] | [4] | [18] | [10] | [11] | [12] | [19] | [20] | [16] | [17]

CCCCOC(=O)CC
inactive: [1] | [2] | [3] | [4] | [18] | [10] | [11] | [12] | [19] | [20] | [13] | [16] | [17]

Cc1c(F)c(N2CCNC(C)C2)cc2c1c(=O)c(C(=O)O)cn2C1CC1 (stereo not given)
inactive: [1] | [2] | [3] | [4] | [18] | [10] | [11] | [12] | [20] | [13] | [14] | [15] | [16] | [17]

CC(C)CCCCCOC(=O)CCS
inactive: [1] | [2] | [3] | [4] | [18] | [10] | [11] | [12] | [20] | [13] | [14] | [15] | [16] | [17]

CCCCCCCCCCC[C@@H](C[C@@H]1OC(=O)[C@H]1CCCCCC)OC(=O)[C@H](CC(C)C)NC=O
inactive: [1] | [2] | [3] | [4] | [18] | [10] | [11] | [12] | [20] | [13] | [16] | [17]

O=C(O)c1ccc2cc(C(=O)O)ccc2c1
inactive: [1] | [2] | [3] | [4] | [18] | [10] | [11] | [12] | [19] | [20] | [13] | [16]

C#C[C@]1(O)CC[C@H]2[C@@H]3[C@H](C)CC4=C(CCC(=O)C4)[C@H]3CC[C@@]21C
inactive: [1] | [2] | [4] | [18] | [10] | [11] | [12] | [20] | [13] | [15] | [17]
active: [3] 29.8 µM

O=C(O)c1cc(=O)c2ccccc2o1
inactive: [1] | [2] | [3] | [4] | [18] | [10] | [11] | [12] | [19] | [20] | [13] | [14] | [15] | [16] | [17]

CCOC(=O)c1ccc(C2CCC(NC[C@H](O)COc3ccc(O)c(NS(C)(=O)=O)c3)CC2)cc1 (stereo not given in full)
active: [1] 10.1 µM | [3] 56.4 µM | [18] 63.3 µM | [13] 63.3 µM
inactive: [2] | [4] | [10] | [11] | [12] | [19] | [20] | [14] | [15] | [17]
